In ChEMBL document CHEMBL1157539, “Thousands of chemical starting points for antimalarial lead identification” (Nature, 2010):

Tested on: HepG2
Assay: GSK_TCMDC: Percent inhibition of human HepG2 cell line. Test compounds present at 10uM.
Type: functional

First: Cc1cc(-c2ccc3occ(CCN)c3c2)cnc1N
Second: COc1cc(Cc2cnc(N)nc2N)cc(OCCNC(=O)OCc2ccccc2)c1OC
The Inhibition of the first is lower: 0% for the first, 6% for the second.

Compared with `COC(=O)c1cccc(CNCc2ccc(-c3ccc(-c4nc5cc(F)ccc5[nH]4)s3)cc2)c1.O=C(O)C(F)(F)F`, `O=C(Nc1cccc(-c2ccc(-c3nc4ccccc4[nH]3)cc2)c1)Nc1ccc(F)c(F)c1F` is higher in Inhibition: 4% for the first, 45% for the second.

First: Cc1ccc(OC2CCN(CCCCC3(C)C(=O)Nc4ccccc43)CC2)cc1.Cl (centres undefined)
Second: CC(Oc1ccc(Cl)cc1)C(=O)N(C)C1CCN(CCCCCNC(=O)/C=C/c2ccc(Cl)c(Cl)c2)CC1 (centres undefined)
The Inhibition of the first is higher: 63% for the first, 61% for the second.

Compared with `CCOC(=O)c1ccc(NC(=O)Nc2ccc(-c3ccc(-c4nc5ccccc5[nH]4)cc3)cc2)cc1`, `COc1ccccc1N1CCN(CCCCNC(=O)c2ccc(NC(=O)c3cc4ccccc4o3)cc2)CC1` is lower in Inhibition: 49% for the first, 9% for the second.

First: Cc1nc(-c2nc(N3CCC(C(N)=O)CC3)ncc2-c2ccsc2)sc1C
Second: O=C(/C=C/c1ccc(Cl)c(Cl)c1)NCCCCCN1CCC(c2cn[nH]c2-c2ccccc2)CC1
The Inhibition of the first is lower: 0% for the first, 28% for the second.

Going from `CCOC(=O)c1ccc(N2CCN(CCCNC(=O)/C(=C/C=C/c3cc4cc(Cl)c(Cl)cc4[nH]3)OC)CC2)cc1` to `COc1ccc(N2CCN(CCCCNC(=O)c3ccc(NC(=O)c4ccc(Cl)c(Cl)c4)cc3)CC2)c(OC)c1`, the Inhibition falls from 39% to 23%.

Going from `COc1ccc(NC(=O)CCNc2cc(C)nc(NCc3cccc(C)c3)n2)cc1.O=C(O)C(F)(F)F` to `Cc1ccc(NC(=O)c2ccc(CN3CCCN(CC4CCCCC4)CC3)cc2)cc1.O=C(O)C(F)(F)F`, the Inhibition rises from 14% to 41%.

Compared with `Cc1cc(F)ccc1[C@H]1CNCCN1C(=O)N(C)C(C)(C)c1cc(C(F)(F)F)cc(C(F)(F)F)c1.Cl`, `N#CCOc1c(C2CCN(CCCCNC(=O)c3ccc(-c4ccc(C(F)(F)F)cc4)cc3)CC2)ccc2c1CCCC2` is higher in Inhibition: 24% for the first, 59% for the second.

Compared with `O=C(/C=C/c1ccc(Cl)c(Cl)c1)NCCCCCN1CCC(c2c[nH]c3ccc(O)cc23)CC1`, `O=S(=O)(Nc1ccc(CCN2CCC(N3CCCCC3)CC2)cc1)c1cccc2cccnc12` is lower in Inhibition: 20% for the first, 14% for the second.

Compared with `O=C(NOCCOc1ccccc1)c1ccccc1`, `CC(C)C[C@H](NC(=O)c1ccc(OCCN2CCOCC2)cc1)C(=O)N[C@H](/C=N/N1CC(=O)NC1=O)CCc1ccccc1` is higher in Inhibition: 0% for the first, 10% for the second.

Compared with `Cc1cc(Nc2cccc(Cl)c2)nc2ccc(NC(=O)c3ccc(=O)[nH]c3)cc12`, `Cl.Cn1ccnc1S(=O)(=O)CCNCc1ccc(-c2ccc3ncnc(Nc4ccc(OCc5cccc(F)c5)c(Cl)c4)c3c2)o1` is lower in Inhibition: 12% for the first, 0% for the second.

Going from `CCc1cn2c3c(cc(C(=O)N[C@@H](Cc4ccccc4)[C@H](O)CN[C@@H](C)CC)cc13)N(C)S(=O)(=O)CC2.O=CO` to `CCCCCNC(=N)c1ccc(OCCCCCOc2ccc(C(=N)NCCCCC)cc2)cc1.Cl`, the Inhibition rises from 2% to 3%.
